Measurements from PMC4336329 (PLoS ONE, 2015).
Out of some 310,000 compounds screened, about 14,000 (4.5%) showed an effect of 50% or more. Effects have a minus sign here. What follows is part of a selection rich in strong results, with near analogues and random picks from the rest.

target: human ether-à-go-go-related gene (hERG) potassium channel (human, UniProt Q12809); test: primary screen, population patch clamp on CHO cells stably expressing hERG; higher = less effect of the substance
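Further: peak tail current of the secondary pulse compared with the same well before compound.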

Sequence of human ether-à-go-go-related gene (hERG) potassium channel (Q12809 whole entry, looked up): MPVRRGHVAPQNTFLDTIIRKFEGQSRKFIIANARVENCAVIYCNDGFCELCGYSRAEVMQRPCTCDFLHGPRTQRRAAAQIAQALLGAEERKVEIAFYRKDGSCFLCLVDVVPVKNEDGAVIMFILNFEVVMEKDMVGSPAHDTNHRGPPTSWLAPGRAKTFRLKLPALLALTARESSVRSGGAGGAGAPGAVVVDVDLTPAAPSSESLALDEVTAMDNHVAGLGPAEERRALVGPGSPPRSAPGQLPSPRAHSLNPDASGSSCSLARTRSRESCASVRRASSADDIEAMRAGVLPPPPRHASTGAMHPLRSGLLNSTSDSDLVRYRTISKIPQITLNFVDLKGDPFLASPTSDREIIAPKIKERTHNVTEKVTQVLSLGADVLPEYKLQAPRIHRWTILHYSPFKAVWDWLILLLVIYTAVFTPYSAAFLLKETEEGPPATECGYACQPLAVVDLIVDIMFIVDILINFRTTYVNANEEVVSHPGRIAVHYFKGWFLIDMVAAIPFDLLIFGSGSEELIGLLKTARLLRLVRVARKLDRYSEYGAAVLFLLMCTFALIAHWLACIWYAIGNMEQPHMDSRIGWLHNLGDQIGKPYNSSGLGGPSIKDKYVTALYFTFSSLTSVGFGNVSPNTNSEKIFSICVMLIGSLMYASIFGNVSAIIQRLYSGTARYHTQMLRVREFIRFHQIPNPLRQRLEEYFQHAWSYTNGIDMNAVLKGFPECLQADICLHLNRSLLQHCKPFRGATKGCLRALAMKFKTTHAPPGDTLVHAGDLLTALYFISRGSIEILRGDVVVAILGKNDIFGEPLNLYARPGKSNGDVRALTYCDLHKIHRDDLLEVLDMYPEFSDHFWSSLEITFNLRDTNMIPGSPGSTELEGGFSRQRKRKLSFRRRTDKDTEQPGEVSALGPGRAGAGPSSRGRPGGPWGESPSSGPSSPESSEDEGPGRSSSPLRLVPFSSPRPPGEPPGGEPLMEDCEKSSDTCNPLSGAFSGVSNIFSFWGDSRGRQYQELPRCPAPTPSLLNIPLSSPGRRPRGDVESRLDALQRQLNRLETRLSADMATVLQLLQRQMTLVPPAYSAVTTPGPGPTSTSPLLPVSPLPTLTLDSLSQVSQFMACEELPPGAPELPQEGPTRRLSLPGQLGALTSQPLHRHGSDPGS

Compound	hERG current change (%, negative = inhibition) at 10uM
CCOC(=O)C(NC(C)=O)(Nc1ccc(F)cc1)C(F)(F)F (centres unmarked)	-3.72%
COc1cc(/C=N/NC(=O)CCN2CCN(c3ccccc3)CC2)cc(OC)c1OC	-22.2%
O=C(N/N=C/c1ccc(Br)cc1)c1cc[n+](Cc2ccccc2)cc1.[Cl-]	-10.7%
CCOc1ccc(CN2CCN(Cc3ccsc3)C(CCO)C2)cc1CO (centres unmarked)	-39.4%
c1ccc(-c2nc3nc4ccccc4nc3n2Cc2ccco2)cc1	-61.2%
Cn1c(CCN2CCCC2)nc2cc(NS(=O)(=O)c3ccccc3)ccc21	-40.9%
CCN(CC(=O)NCc1cccs1)S(=O)(=O)c1cccc(Br)c1	11.9%
O=C(NCc1ccccn1)/C(=C/c1ccco1)NC(=O)c1ccccc1	-10%
COc1ccc(/C=N\NC(=O)c2ccccc2)cc1COc1ccc(F)cc1	-0.876%
CC1(c2ccc(OC(F)F)cc2)NC(=O)N(CC(=O)N2c3ccccc3NC(=O)C2(C)C)C1=O (centres unmarked)	-6.78%
O=C(c1ccc(Cl)cc1)N1CCN(C(=O)c2ccco2)CC1	-21%
CCc1ccc(OCC(=O)Nc2ccc(S(=O)(=O)Nc3cc(C)on3)cc2)c(Br)c1	-19.7%
COc1ccc(CCNc2ccc(C(CC(N)=O)NC(=O)Cc3cccc4ccccc34)cc2[N+](=O)[O-])cc1 (centres unmarked)	4.29%
CCCOc1ccc2oc(=O)c3c(c2c1)CCCN3C(=O)CN(C)Cc1ccccc1	-29.7%
COC(=O)c1ccc(C(=O)OC)c(NC(=S)N2CCN(c3ccc(F)cc3)CC2)c1	-24%
O=C(/C=C/c1cccc(F)c1)N1CCN(c2ncccn2)CC1	7.29%
O=C(CNC(=O)c1ccccc1)NCC(=O)OCc1ccc(Cl)cc1	-29.3%
COc1ccc([N+](=O)[O-])cc1N(CC(O)Cn1nnc2ccccc21)S(=O)(=O)c1ccc(C)cc1 (centres unmarked)	-29.4%
CCNC(=O)c1c(NC(=O)c2cc(-c3cc(C)ccc3O)n[nH]2)sc2c1CCCC2	30.5%
CCCC(c1nnnn1Cc1ccco1)N1CCN(C(=O)c2ccco2)CC1.Cl (centres unmarked)	-11.8%
CN1CCN(c2ccc(S(=O)(=O)N3CCCCC3)cc2NC(=O)COc2ccc(F)cc2)CC1	-75.2%

Compound	hERG current change (%, negative = inhibition) at 10uM
O=C(c1ccc2ccccc2c1)N1CCN(c2ccccn2)CC1	-20%
CCOC(=O)C1CCCN(Cc2nc(Cc3cccc(F)c3)no2)C1 (centres unmarked)	-6.6%
COc1cccc(C(c2c(NC(=O)c3ccccc3)sc(C)c2C)N2CCN(C)CC2)c1 (centres unmarked)	-17.6%
Cn1c(NN)nc2sc3c(c2c1=O)CC(C)(C)OC3	9.89%
Cc1cc(N2CCN(C)CC2)nc2ccc(NC(=O)CCC3CCCC3)cc12	-74.6%
CCc1ccc(NC(=O)CC2C(=O)N(c3ccc(C)cc3)C(=O)N2C2CC2)cc1 (centres unmarked)	-4.46%
Oc1cccc(-n2nnnc2SCc2ccccc2F)c1	7.33%
CSc1ncc(Cl)c(C(=O)Nc2ccccc2C)n1	6.48%
C=CCOc1ccc(/C=N/NC(=O)CN2CCOCC2)cc1OCC	12.4%
Cc1nc(COC(=O)c2c(C)nn(-c3ccccc3)c2C)cs1	-2.05%
COc1ccccc1-c1nnc(C2CCN(S(=O)(=O)c3cccc([N+](=O)[O-])c3)CC2)o1	-57.6%
COc1cccc(CN2CCCC(C(=O)c3ccccc3SC)C2)c1O (centres unmarked)	-77.5%
Cc1noc(C)c1COC(=O)[C@@H](NC(=O)c1ccccc1Cl)C(C)C	5.09%
O=C1OC(N2CCN(C/C=C/c3ccccc3)CC2)c2ccccc21 (centres unmarked)	9.57%
OC(CNCCc1ccccc1)COc1ccc(OCC(O)CNCCc2ccccc2)cc1 (centres unmarked)	1.24%
CCOc1cc(CN2CCCCCC2)ccc1OC	-3.28%
O=C(NC1CCCC1)C(c1ccncc1)N(Cc1ccccc1)C(=O)c1ccc(-c2ccccc2)[nH]1 (centres unmarked)	-4.27%
O=C(/C=C/c1ccc(N2CCOCC2)cc1)c1ccccc1	-1.16%
OC1(c2ccc(Cl)cc2)CCN(Cc2cn[nH]c2-c2ccc(F)cc2)CC1	-68.7%
CCOC(=O)[C@@H]1[C@H]2COc3ccccc3[C@H]2N2C(=O)N(c3ccc(C)cc3)C(=O)[C@]12C	-1.42%
Cc1ccc(C)c(CSc2ccc3nnc(-c4ccccn4)n3n2)c1	-76.5%

Compound	hERG current change (%, negative = inhibition) at 10uM
CCOC(=O)c1c(C)n(C)c2c(C)cc(O)c(OC(=O)CC)c12	7.65%
Cc1cc2cc(CNC(=O)c3cccc([N+](=O)[O-])c3)ccc2[nH]1	-25.3%
COc1ccc2c(c1)nc(SCC(C)O)n2C (centres unmarked)	18%
CCOc1c(N2CCCCC2)c(=O)c1=O	0.507%
COc1ccc(CCN(C)Cc2ccc(F)cc2F)cc1OC	-0.788%
O=C(O)c1ccc(Cl)c(NC(=S)NC(=O)c2cccc(COc3ccccc3)c2)c1	30.4%
CCOc1ccc(CNC(=O)c2ccc(Sc3ccc(Cl)cc3)c(NC(C)=O)c2)cc1	-8.57%
Cc1ccc(-c2cc(C(F)(F)F)n3nc(C(=O)N4CCN5CCCC5C4)cc3n2)cc1 (centres unmarked)	-48.3%
O=C(NCCO)c1ccc2[nH]c3c(c2c1)CCCC3	-0.0914%
Nc1c(-c2ccccc2)cnn1-c1cccc(Cl)c1	-12.3%
Cn1c(N2CCOCC2)nc2c1c(=O)n(Cc1ccc(Cl)c(Cl)c1)c(=O)n2C	-50.5%
O=C(Cn1ncc(N2CCCC2)c(Cl)c1=O)c1ccc(Cl)cc1	-21.2%
CCCCCc1cc(=O)oc2c(C(CCN3CCCC(C)C3)c3ccc(N(C)C)cc3)c(OC)cc(OC)c12 (centres unmarked)	6.65%
CCOc1ccc(CCNc2cc(C)nc3ncnn23)cc1OCC	-5%
CCOC(=O)C1CCN(S(=O)(=O)CCNC(=O)c2ccccc2)CC1	-2.78%
CC(=O)c1ccccc1NC(=O)C1C2CCC(O2)C1C(=O)O (centres unmarked)	8.81%
CCOC(=O)c1c(C)[nH]c(C(=O)OCC(=O)Nc2ccc(Cl)cn2)c1C	6.52%
Cl.Fc1ccccc1C(c1nnnn1Cc1ccc2c(c1)OCO2)N1CCN(Cc2ccco2)CC1 (centres unmarked)	-56.4%
COc1ccc(C(C)=O)cc1COC(=O)c1ccc(C)c(S(=O)(=O)N2CCOCC2)c1	-19.8%
CCOCCCNC(=O)C(NC(=O)c1cnccn1)c1ccc(C)cc1 (centres unmarked)	30.4%
Cc1ccc(S(=O)(=O)c2cc3c(=O)n4ccccc4nc3n(C3CCCC3)c2=N)cc1	6.01%

Compound	hERG current change (%, negative = inhibition) at 10uM
O=C(NCc1ccc(F)cc1)C1CCCN1S(=O)(=O)c1ccccc1C(F)(F)F (centres unmarked)	-13.4%
Cc1ccc(C(=O)Nc2ccccc2C(=O)O)cc1S(=O)(=O)NCc1ccccc1	9.8%
O=C(NCCCN1CCC(Cc2ccccc2)CC1)c1ccc2nc(N3CCOCC3)sc2c1	-66.2%
Br.CCCCn1c(=N)n(CC(=O)C(C)(C)C)c2ccccc21	-55%
COc1ccc(S(=O)(=O)N2CCc3ccccc32)cc1C(=O)N1CCN(C=O)CC1	-2.51%
CN(CC(=O)NCc1ccccn1)S(=O)(=O)c1ccc(Cl)cc1	-12%
CC1(C)CC(C)(c2ccc(O)cc2O)N(c2cccc(Cl)c2)C(=S)N1 (centres unmarked)	2.04%
CC12CCC(=O)N1C(C(=O)OCC(=O)Nc1cccc(S(=O)(=O)N3CCCCCC3)c1)CS2 (centres unmarked)	-86.8%
Cc1c(Cl)c([N+](=O)[O-])nn1CC(=O)N1CCCC1	-4.86%
CCOC(=O)c1cccc(NC(=O)CCn2cccc2)c1	-27.7%
O=C(CSc1nnc(-c2ccncc2)o1)Nc1ccccc1C(F)(F)F	-0.412%
CC(NC(=O)CSc1nnc(-c2cc3cc(Cl)ccc3o2)n1C)c1ccccc1 (centres unmarked)	-12%
CCn1nnnc1NCc1ccc(N2CCCC2)cc1	3.6%
O=S(=O)(c1ccc(Cl)cc1)c1nc(-c2ccccc2F)oc1NCCN1CCOCC1	-67%
COc1cccc(C(=O)Nc2c3c(nn2-c2ccc([N+](=O)[O-])cc2)CS(=O)(=O)C3)c1	-53.8%
O=C1C2CCCCN2C(=O)N1CCN1CCN(c2ccc([N+](=O)[O-])cc2)CC1 (centres unmarked)	-71.5%
CC(C)=CCCC1=CCC2C(=O)NNC(=O)C2C1 (centres unmarked)	9.53%
COCCn1c(SCC(=O)Nc2cc(C)on2)nc2c(c1=O)SC(C)C2 (centres unmarked)	10.5%
Cc1ccc2cc3cc(C(=O)NC4CC4)oc3nc2c1	8.43%
Cc1cc(=O)oc2cc(OCC(=O)N3CCN(c4ccc(F)cc4)CC3)ccc12	-53%
